Rows were chosen to be rich in hits. Some 1.2% of all compounds tested hit in one or more screens of this group.
RXFP1 ag = qHTS Assay for Agonists of the Relaxin Receptor RXFP1 | Relaxin receptor 1 (Homo sapiens), Q9HBX9 | HEK293T-RXFP1 cAMP TR-FRET, 30 min; response scale: percent of porcine relaxin response, buffer zero | Potency, µM (highest dose often 57.5 µM), inactives show at the highest dose activation, most hits filed as activators | 370,000 tested, 0.3% active | AID 2676, 2010; further: potency means the concentration at half of the fitted maximal effect; on the % scale 0 is the no-effect control and ±100 the full control effect; nearly all actives have a fitted effect of over 60% in size
Target sequence (Q9HBX9 whole entry, looked up): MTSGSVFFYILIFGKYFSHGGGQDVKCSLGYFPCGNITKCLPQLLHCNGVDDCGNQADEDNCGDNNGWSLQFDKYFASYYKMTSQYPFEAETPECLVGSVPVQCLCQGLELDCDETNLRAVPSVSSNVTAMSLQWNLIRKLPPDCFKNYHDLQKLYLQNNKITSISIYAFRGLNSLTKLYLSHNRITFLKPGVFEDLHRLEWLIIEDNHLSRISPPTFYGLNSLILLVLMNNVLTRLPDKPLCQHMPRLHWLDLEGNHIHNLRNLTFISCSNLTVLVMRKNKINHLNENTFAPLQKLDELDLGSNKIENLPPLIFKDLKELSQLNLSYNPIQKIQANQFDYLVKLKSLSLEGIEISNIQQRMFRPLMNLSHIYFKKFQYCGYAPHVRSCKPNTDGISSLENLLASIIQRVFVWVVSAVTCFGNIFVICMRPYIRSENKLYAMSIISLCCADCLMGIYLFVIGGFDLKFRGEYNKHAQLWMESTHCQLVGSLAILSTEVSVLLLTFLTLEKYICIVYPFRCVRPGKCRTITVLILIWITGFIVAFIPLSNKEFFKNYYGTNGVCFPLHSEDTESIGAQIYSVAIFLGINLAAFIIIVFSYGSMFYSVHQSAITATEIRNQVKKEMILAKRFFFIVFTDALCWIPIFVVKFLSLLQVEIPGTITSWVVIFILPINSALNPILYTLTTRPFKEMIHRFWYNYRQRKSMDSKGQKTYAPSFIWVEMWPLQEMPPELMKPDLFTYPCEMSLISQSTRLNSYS
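HEK293T cells stably expressing RXFP1 were pretreated with the PDE4 inhibitor Ro 20174, exposed to compounds for 30 min at 37C, lysed, and cAMP was read by TR-FRET. Data normalized to buffer (basal) and 29 nM porcine relaxin (100%).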
gsp agonist = qHTS for Agonist of gsp, the Etiologic Mutation Responsible for Fibrous Dysplasia/McCune-Albright Syndrome: qHTS. AID 624287, 2012. Potency, µM (series often up to 76.9 µM), for the others: top-dose activation (cAMP increase), usual class: activators. 340,000 tested, 0.13% active. gsp mutant cells, cAMP HTRF, 30 min; active means well fitted activation curve with a large enough effect; inconclusive means small, poorly fitted or top-dose-only effect, or another doubt; inactive means no such curve, though single readings can be large or run the other way; cell line not stated here;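 further: phosphodiesterase inhibitor Ro 20-1724 added with compounds to block cAMP breakdown; potency means the concentration at half of the fitted maximal effect; nearly all actives have a fitted effect of over 60% in size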
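Cells stably selected in G418 were plated at 2000/well, grown 16-24 hr, then given compounds in DMSO with the PDE inhibitor […] (300 uM solution added) for 30 min at 37C; cAMP was read by HTRF.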
RXFP1 antagonist = qHTS Assay for Antagonists of the Relaxin Receptor RXFP1 | Relaxin receptor 1 (Homo sapiens), Q9HBX9 | HEK293-RXFP1, relaxin-stimulated cAMP HTRF, 30 min; hits give low values | activity change, negative = inhibition, % at 57.5 µM | 350,000 tested, 0.59% active | AID 1259400, 2018;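 active means activity change of -60% or lower, but not beyond a set lower limit; inconclusive means change between -60% and -40%, or beyond the set limit; inactive means change above -40%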; further: on the % scale 0 is the no-effect control and ±100 the full control effect
CCT chaperon mod = High-Throughput Screening for Modulators of Cytosolic Chaperonin Activity | purified chaperonin ATPase assay, HTRF ADP detection, 30 min | activity change, % (test concentration not listed), hits read low | 360,000 tested, 0.3% active; in the data active means activity change below about -30%; further: on the % scale 0 is the no-effect control and ±100 the full control effect
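Nucleotide hydrolysis assay: TRiC at 20–40 nM final (set by batch activity) with 10 uM ATP, 30 min at 37 °C, in presence of 76 uM compound. Detection by competitive ADP HTRF, 30 min ambient.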
gsp antagonist = qHTS for Antagonists of gsp, the Etiologic Mutation Responsible for Fibrous Dysplasia/McCune-Albright Syndrome: qHTS; gsp-mutant cells, cAMP HTRF, 30 min; Potency, µM (highest dose often 76.9 µM), for inactives: top-dose activity change, negative = inhibition, most hits filed as inhibitors; 340,000 tested, 0.4% active; AID 624288, 2012; calls by dose curve; cell line not stated here;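 further: intracellular cAMP measured with PDE inhibitor Ro 20-1724 present during compound exposure; potency means the concentration at half of the fitted maximal effect; on the % scale 0 is the no-effect control and ±100 the full control effect; nearly all actives have a fitted effect of over 65% in size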
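HTRF cAMP measurement after 30 min RT detection following 30 min, 37C compound treatment alongside […] (added as 300 uM solution) in G418-selected cells seeded at 2000/well and grown 16–24 h.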
MmCpn inh = Inhibitors of TCP-1 ring complex (TRiC) of Methanococcus maripaludis (MmCpn): qHTS; Chaperonin Mm-Cpn (Methanococcus maripaludis); purified Mm-Cpn ATPase, ADP Transcreener TR-FRET; Potency, µM (top dose mostly 76.9 µM), for the others: at the top dose activity, negative = inhibition, most hits filed as inhibitors; 330,000 tested, 0.031% active; AID 504842, 2011; further: potency means the concentration at half of the fitted maximal effect; on the % scale 0 is the no-effect control and ±100 the full control effect; nearly all actives have a fitted effect of over 80% in size
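Quantitative HTS used 25 nM Mm-CPN and 10 uM ATP in magnesium/KCl Tris buffer, pH 7.4, with 1 mM DTT. Hydrolysis ran 30 min at 37°C; ADP was read by HTRF.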
Active calls of the source: *; ? = inconclusive; . = not tested or not shown; [ ] = another dose, or the depositor's remark. Unless noted, the call rests on the fitted dose curve; in most records, active means well fitted curve in the direction sought with a large enough effect; inconclusive means small, poorly fitted or top-dose-only effect, or another doubt; inactive means no such curve, though single readings can be large; an effect the other way counts as inactive or inconclusive.

SMILES | RXFP1 ag | gsp agonist | RXFP1 antagonist | CCT chaperon mod | gsp antagonist | MmCpn inh
O=S(=O)(c1ccc(=S)[nH]c1)N1CCN(Cc2ccccc2)CC1 | . | -0.7%[15.4 µM] | -66.3* | 0.0 | 4.5% | 0.4%
CCCC12CN3CC(C)(CN(C1)C31CCCCC1)C2=O | 2.4% | ? | -15.0 | -48.0* | -4.0% | 0.1%
CC1=C(C(=O)OCC2CCCCC2)C(c2ccc(Cl)cc2Cl)CC(=O)N1 (stereo not given) | -1.2% | . | . | . | . | .
Cc1ccc(-c2ccccc2C#N)cc1 | . | . | -7.6 | . | . | .
CCOc1ccc(OCC(=O)Nc2c(C(=O)Nc3ccc(C)cc3)oc3ccccc23)cc1 | 0.0% | . | . | . | . | .
COc1ccc(-n2c3c(cc(C#N)c2=O)C(=O)CCC3)cc1 | -1.3% | 1.7%[15.4 µM] | -0.3 | -33.8* | -11.8% | -1.2%
CN(Cc1ccc(C(F)(F)F)cc1)C(=O)C1CCC(=O)N(C2CC2)C1 (stereo not given) | -0.3% | 1.1% | -1.5 | -1.6 | 8.5% | -6.1%
CN(Cc1ccc(-n2cccn2)cc1)C(=O)c1cnn2c1NC(c1ccco1)CC2C(F)(F)F (stereo not given) | 2.6% | -0.5% | . | -3.7 | 31.6µM* | -0.3%
Cc1ncc(CO)c2c1Oc1nc(-c3ccccc3)nc(SCC(=O)N3CCOCC3)c1C2 | 2.2% | ? | 20.1 | -2.5 | ? | 0.1%
CC[C@@H]([C@H](C)O)n1ncn(-c2ccc(N3CCN(c4ccc(OC[C@@H]5CO[C@@](Cn6cncn6)(c6ccc(F)cc6F)C5)cc4)CC3)cc2)c1=O | . | . | -19.8 | . | . | .
CCS(=O)(=O)c1ncc(Cl)c(C(=O)Nc2ccccc2)n1 | -0.2% | . | -87.6* | . | . | .
C=CCNCCOCCOc1ccc(C)cc1[N+](=O)[O-] | -0.3% | -5.5% | 7.4 | -2.2 | 7.2% | -0.6%
COc1ccc(NC(=O)c2cc(OC)c(OC)c(OC)c2)cc1S(=O)(=O)N1CCCCC1 | 1.5% | -5.6%[15.4 µM] | -9.4 | -3.1 | 0.1% | 2.8%
CC(C)(C)NC(=O)COC(=O)c1ccc(S(=O)(=O)N2CCCCCC2)cc1 | 0.9% | -15.2% | -9.9 | -1.3 | -16.6% | 1.3%
CCN(CC)S(=O)(=O)c1ccc(N2CCCC2)c(NS(=O)(=O)c2ccc(F)cc2)c1 | -1.4% | 25.1µM* | 20.0 | 1.1 | -4.3% | 1.3%
Cc1nn(-c2cccc(Cl)c2)c2c1C(c1ccncc1)C(C#N)=C(N)O2 (stereo not given) | -0.1% | -0.6% | -7.2 | 0.9 | 39.8µM* | -1.7%
COc1ccc(-c2ccc3c(c2)S(=O)(=O)c2cccc(C(=O)N4CCN(C5CCCCC5)CC4)c2C3=O)cc1OC | . | . | . | -1.2 | -13.2% | -0.2%
O=C(CCCCCNc1nc(=S)[nH]c2ccccc12)N1CCN(c2ccccn2)CC1 | 5.5% | . | . | . | . | 0.4%
COC(=O)c1ccc(NC(=O)Nc2ccc(F)cc2)cc1 | -0.8% | ? | -15.5 | -5.3 | -11.3% | 0.6%
CN(C)S(=O)(=O)c1ccc(C(=O)OCC(=O)Nc2cccnc2Cl)cc1 | 14.1µM* | 11.4%[15.4 µM] | 19.7 | 1.0 | -0.6% | -4.7%
COc1ccc(CNC(=O)CCC2N=C3c4ccccc4N=C(SCC(=O)NCC4CCCO4)N3C2=O)cc1 (stereo not given) | 16.4% | ? | -10.4 | -0.7 | -13.6% | 0.8%
Cc1ccc(C(=O)Nc2ccc3oc(-c4ccccc4C)nc3c2)cc1 | 1.7% | . | -11.4 | . | . | .
CCCC(=O)C1=C(c2ccc(C)cc2)N(C(=O)CCC)n2cnnc2S1 | 2.8% | . | ? | . | . | .

Screening results from PubChem BioAssay.
